Assay results as given in PubChem BioAssay AID686979 (National Center for Advancing Translational Sciences (NCATS), 2013).
The whole screen tested about 420,000 compounds, of which about 50,000 (12%) were called active. Where a call stands in place of a potency, no number is given. Roughly 26% stayed inconclusive and do not appear here. The sample holds actives, similar compounds and a random draw of the others, so the mix is not that of the screen. Calls follow the shape of the dose curve; as a rule, active = well fitted inhibition curve with a large enough effect; inconclusive = small, poorly fitted or top-dose-only effect; inactive = flat fitted curve, though single readings scatter.

Experiment: qHTS for Inhibitors of human tyrosyl-DNA phosphodiesterase 1 (TDP1): qHTS in cells in presence of CPT; also: nearly all actives have a fitted effect of over 55% in size
Conditions: chicken DT40 Tdp1-/-;hTDP1 cells + 20 nM CPT, ATP luminescence, 48 h; series mostly up to 46.2 µM
Outline: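 Cell growth measured by CellTiter-Glo luminescence after a minimum 48 h, 37 C compound exposure with 20 nM CPT in Tdp1-knockout DT40 cells stably expressing hTDP1, seeded 400/well; qHTS titration format.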
Potency is read from the fitted curve at half-maximal effect.

| SMILES | Potency |
| --- | --- |
| CC1(C(=O)O)CCC(C(=O)Nc2ccc(Cl)c(Cl)c2)C1(C)C (stereo not drawn) | inactive |
| OC(COc1ccccc1)Cn1cc(Br)cn1 (stereo not drawn) | inactive |
| O=C(NNc1cc(Cl)cc(Cl)c1)c1c(F)cccc1Cl | inactive |
| Cc1ccc2c(N)c(C(=O)c3ccccc3)sc2n1 | inactive |
| O=C(CN1C(=O)NC2(CCCCC2)C1=O)NCCc1c[nH]c2ccccc12 | inactive |
| O=C(c1cc2ccccc2s1)N1CCN(c2ccccn2)CC1 | inactive |
| COc1ccc(-n2c(SCC(=O)NCc3cccs3)nnc2-c2ccoc2C)cc1 | inactive |
| Cc1ccc(S(=O)(=O)c2c[nH]c3ccc(C)cc3c2=O)cc1 | inactive |
| Cc1cn([C@H]2C[C@H](O)[C@@H](/C=C/C(=O)NCCCc3ccccc3)O2)c(=O)[nH]c1=O | inactive |
| CCOc1ccc(CCNC(=O)c2cc3c(=O)n(C)c4ccccc4c3n2C)cc1 | 20.6 µM (active) |
| CC1OC(OCC2OC(Oc3c(-c4ccc(O)c(O)c4)oc4cc(O)cc(O)c4c3=O)C(O)C(O)C2O)[C@@H](O)C(O)C1O (stereo partly drawn) | inactive |
| Cc1ccccc1CNC(=O)C1CCCN(S(=O)(=O)N(C)c2ccc(F)cc2)C1 (stereo not drawn) | 23.1 µM (active) |
| C=CCC[C@H](Cc1ccc(F)cc1)C(=O)OC[C@H](C)NC(=O)[C@H](CC=C)CC(=O)N(CCO)Cc1ccccc1 | 14.6 µM (active) |
| O=S1(=O)CCOC[C@H](Cc2ccccc2)N1Cc1ccccc1Br | inactive |
| O=C(COc1ccc(Br)cc1F)NCC1(N2CCCCC2)CCCCC1 | inactive |
| FCOC(C(F)(F)F)C(F)(F)F | inactive |
| COc1ccc(Nc2oc(-c3ccccc3Cl)nc2C#N)cc1 | 2.91 µM (active) |
| CCOc1ccc(CCNC(=O)c2ccc3c(c2)sc2nc(-c4ccc(F)cc4)cn23)cc1OCC | 7.31 µM (active) |
| CCOc1ccc(N/C=C/C(=O)c2ccccc2)cc1 | inactive |
| Cc1cccc(NC(=O)C2CCCN2S(=O)(=O)c2cccc3nsnc23)c1C (stereo not drawn) | inactive |
| Cc1cc(C)cc(Oc2nc3c(C)cccn3c(=O)c2/C=C(\C#N)C(=O)NC2CCS(=O)(=O)C2)c1 (stereo not drawn) | 16.4 µM (active) |
| CC1(C)CC(N2CCN(C(c3ccccc3)c3ccccc3)CC2)=CC(=[N+]2CCCCC2)C1 | 0.164 µM (active) |
| O=C(CCN1C(=O)c2ccccc2C1=O)NCCCn1ccnc1 | inactive |
| C=CCSc1ccc(S(=O)(=O)N2CCN(C)CC2)cn1 | inactive |
| Cc1ccc(-c2n[nH]c(=S)n2/N=C/c2cc3c(cc2[N+](=O)[O-])OCO3)cc1 | inactive |

| SMILES | Potency |
| --- | --- |
| COc1cc(NC(=O)c2cccs2)ccc1NC(=O)c1ccccc1Cl | inactive |
| Cc1ccc2c(c1)N(CC(=O)N1CCOCC1)C(=O)CO2 | inactive |
| CCCc1ccc(OCC(O)CN2CCN(CCO)CC2)cc1 (stereo not drawn) | inactive |
| CCc1ccc(CNC(=O)c2cc3cc4ccc(OC)cc4nc3o2)cc1 | inactive |
| C=CCNC(=S)/N=c1/ccccn1Cc1ccccc1 | 7.31 µM (active) |
| COc1ccccc1CNCc1cccs1 | inactive |
| CC(=O)c1cccc(-c2ccc(CN3C(CC(C)C)C(=O)N(Cc4cn(CC5CCCCC5)nn4)CCS3(=O)=O)cc2)c1 (stereo not drawn) | 20.6 µM (active) |
| C=CCOc1ccccc1CNn1c(C)n[nH]c1=S | inactive |
| O=Cc1c(Nc2ccccc2Cl)nc2ccccn2c1=O | inactive |
| N#CC1(NC(=O)COC(=O)CSc2ccc(F)cc2)CCCCC1 | inactive |
| COCCn1cnc2c1c(=O)n(Cc1ccc(Br)cc1)c(=O)n2Cc1ccccc1 | inactive |
| CCN(CC)C(CNC(=O)CSc1nnnn1-c1cccc(F)c1)c1ccco1 (stereo not drawn) | inactive |
| CCOC(=O)N1CCN(C(=O)c2ccc(S(=O)(=O)c3ccc(C)cc3)c(NC(C)=O)c2)CC1 | inactive |
| CCc1nc2ccc(C(=O)N3CCN(c4cccc(Cl)c4)CC3)cc2nc1CC | inactive |
| CCOC(=O)c1ccc(NC(=O)c2c(NCc3ccccc3)[nH]c(=O)[nH]c2=O)cc1 | inactive |
| Nc1ccc(/C=C/c2ccnc3ccccc23)c([N+](=O)[O-])c1 | 11.2 µM (active) |
| Cn1c(=O)c2c(nc(CN3CCOCC3)n2Cc2ccccc2)n(C)c1=O | inactive |
| COc1cc2c(cc1OC)CN(C(=O)c1cc(=O)c3ccccc3o1)CC2 | 4.11 µM (active) |
| COc1ccc(Br)c2c1C(=O)CC2 | inactive |
| C#CCOCCOCCOCCNc1nc(N2CCN(C(=O)[C@H](CCCCN)n3cc(CCC(=O)O)nn3)CC2)nc(N2CCN(C(=O)[C@H](CCCCN)n3cc(CC(C)O)nn3)CC2)n1 (stereo partly drawn) | inactive |
| O=S(=O)(/C=C/c1ccccc1)N1CCNCC1 | inactive |
| COc1ccc(C(=O)NC(=S)N2CCCCC2c2cccnc2)cc1OC (stereo not drawn) | inactive |
| CCCn1nc(NC(=O)C(C)C)c2cc3cc(OC)ccc3nc21 | 29.1 µM (active) |
| COc1ccc(NC(=O)C2(C)Cc3c(-c4ccc(C(N)=O)cc4)ccnc3O2)cc1 (stereo not drawn) | inactive |
| CN(C(=O)COC(=O)CCCc1c[nH]c2ccccc12)c1c(N)n(Cc2ccccc2)c(=O)[nH]c1=O | inactive |

| SMILES | Potency |
| --- | --- |
| CCCNC(=O)c1ccc(Cl)c(Cl)c1 | inactive |
| CCCCc1ccc(NC(=O)CN2C(=O)NC(Cc3ccccc3)C2=O)cc1 (stereo not drawn) | inactive |
| CC(=O)Nc1ccc(NC(=O)CSc2nnnn2C2CCCCC2)cc1 | inactive |
| O=C(NOCc1ccccc1)c1cccc([N+](=O)[O-])c1 | inactive |
| C=C1CCN([C@@H](Cc2ccccc2)C(=O)N2CCOCC2)S(=O)(=O)c2ccccc21 | inactive |
| CC[C@@]12C(=O)N(c3ccccc3)C(=O)N1[C@H](c1ccc(Br)cc1)[C@@H]1C(=O)N(C(C)(C)C)C(=O)[C@@H]12 | 16.4 µM (active) |
| CCS(=O)(=O)N1Cc2ccccc2CC1C(=O)Nc1ccc(OC)cc1OC (stereo not drawn) | inactive |
| CCCOc1ccc(C(=O)Nc2ccc3oc(-c4cccc(Cl)c4Cl)nc3c2)cc1 | 8.2 µM (active) |
| CCOC(=O)C(NC(=O)CC(C)C)(Nc1sc2c(c1C(N)=O)CCCC2)C(F)(F)F (stereo not drawn) | inactive |
| Cc1ccc(S(=O)(=O)NCCC(=O)Nc2cccc(S(N)(=O)=O)c2)cc1C | inactive |
| Cn1c(=O)c(=O)n(C)c2cc(NC(=O)c3ccccc3Br)ccc21 | inactive |
| O=C1NC(=O)C(CCc2ccccc2)(c2ccccc2)N1 (stereo not drawn) | inactive |
| O=C(COC(=O)Cc1ccc(Br)cc1)Nc1ccc(N2CCOCC2)cc1 | inactive |
| CCOC(=O)c1c(NC(=O)CSc2cn(CCNC(=O)c3cccc(C(F)(F)F)c3)c3ccccc23)sc2c1CCC2 | inactive |
| O=C(NC1Cc2ccccc2C1)c1cc(COc2cccc(C(F)(F)F)c2)on1 | inactive |
| COc1cccc(CC(=O)N2CCCC(CCC(=O)N3CCN(c4ccccn4)CC3)C2)c1 (stereo not drawn) | inactive |
| Cc1cccc(NC(=S)NC(=O)c2ccc(Br)o2)c1 | inactive |
| CCNS(=O)(=O)c1ccc(CCC(=O)N2CCN(c3cc(Cl)ccc3C)CC2)cc1 | 13 µM (active) |
| O=C1/C(=C/c2ccc3c(c2)OCO3)Oc2cc(OCC(=O)N3CC(O)C[C@H]3C(=O)O)ccc21 (stereo partly drawn) | inactive |
| COC(=O)c1ccc(CSc2nnc(NC(C)C)s2)cc1 | inactive |
| O=C(COc1ccc2oc3c(c2c1)CCCC3)Nc1ccccn1 | inactive |
| CS(=O)(=O)N1CCN(C(=O)Cc2ccccc2)CC1 | inactive |
| CCOc1ccc(N(CC(=O)Nc2ccccc2F)S(=O)(=O)c2c(C)[nH]c(=O)[nH]c2=O)cc1 | inactive |
| COc1ccc(-c2cc(C(=O)NCCCN3CCCC3=O)c3ccccc3n2)cc1OC | inactive |
| COc1ccccc1CNc1ncncc1-c1cccc(NS(C)(=O)=O)c1 | inactive |

| SMILES | Potency |
| --- | --- |
| COc1cccc(NC(=O)CN(C)C(=O)c2cc(C3CC3)nn2-c2ccccc2)c1 | inactive |
| CCn1nc(C)c(CNC(=O)C2CCC(=O)N(Cc3cccc(F)c3)C2)c1C (stereo not drawn) | inactive |
| O=C(CSc1nc2[nH]ncc2c(=O)[nH]1)Nc1ccc(F)cc1 | inactive |
| Cc1occc(=O)c1OCc1c(Cl)cccc1Cl | inactive |
| CCOc1ccc(S(=O)(=O)Nc2ccc(S(=O)(=O)Nc3cc(OC)ccc3OC)cc2)cc1 | inactive |
| C[n+]1ccc(C(=O)NCc2ccccc2)cc1 | inactive |
| CC(C)N(C(=O)CSc1nc(COc2ccccc2)nc2ccccc12)C(C)C | 23.1 µM (active) |
| CN(C)c1nc(=Nc2cccc(Cl)c2)ss1 | 0.206 µM (active) |
| O=C(Nc1ccc(Br)c2cccnc12)c1ccc(Cn2cc([N+](=O)[O-])cn2)o1 | 16.4 µM (active) |
| COCCNC(=O)C1CCN(S(=O)(=O)c2ccc3c(c2)OCCO3)CC1 | inactive |
| O=C(COC(=O)c1ccccc1)Nc1ccccc1Sc1ccccc1 | inactive |
| CC1CCN(CC(=O)Nc2nccs2)CC1 | inactive |
| CC(C)(C)C(=O)COC(=O)c1cc(S(=O)(=O)N2CCCCC2)ccc1N1CCOCC1 | inactive |
| CC(C)[C@H](CO)Nc1nc(Nc2cc(N)cc(Cl)c2)c2ncn(C(C)C)c2n1 | 4.73 µM (active) |
| CC(C)C[C@H](CO)Nc1nc(N(C)c2cccc(Cl)c2)c2ncn(C(C)C)c2n1 | 16.4 µM (active) |
| COc1ccc(-c2cc(C(=O)NCCCN3CCOCC3)no2)cc1 | inactive |
| COc1cc(C2C3=C(CCCC3=O)OC3=C2C(=O)CCC3)ccc1OCC(=O)Nc1ccccc1 | inactive |
| CC1CC(C)CN(CCCNC(=O)Cn2ncc3c([nH]c4ccccc43)c2=O)C1 (stereo not drawn) | inactive |
| COc1ccc(CN2CCC(C)(Oc3cccc(F)c3)C2)c2ccccc12 (stereo not drawn) | 23.1 µM (active) |
| CCOC(=O)C1CCN(C(=O)CN2C(=O)c3cccnc3Oc3ccc(C)cc32)CC1 | inactive |
| COc1ccc(-c2nnc(SCc3cccnc3)o2)cc1 | inactive |
| N#Cc1nc(COc2ccc(Cl)cc2)oc1N1CCCC1 | inactive |
| COc1cccc(NC(=O)C(Sc2nc3ccccc3c(=O)n2CC(C)C)c2ccccc2)c1 (stereo not drawn) | inactive |
